Counter-ions that a name gives are not always drawn.
Columns and labels:
Test in all cases: Euclidean distance of Cell Painting phenotypic profile (signed KS, 77 features) to DMSO centroid (dimensionless distance); 5 or 10 uM (library dependent); higher = stronger phenotypic change vs DMSO (phenoactivity)
Details in all cases: 48 h
786-O = system: 786-O
Outline: (§1)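 Library compounds were applied at 10 or 5 uM, depending on the library, with 0.1% DMSO final, for 48 h to five cancer lines and a healthy fibroblast line. After staining, cells were imaged confocally at 20X across 9 fields per well, and Harmony extracted 77 features, each scored as a signed Kolmogorov-Smirnov statistic against vehicle wells on the same plate. Phenoactivity is the Euclidean distance between each profile and the median vehicle profile, with profiles first plate-position corrected, correlation-weighted and averaged over replicates at the top dose.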

A549 = system: A549
Outline: as §1

DU145 = system: DU145
Outline: as §1

FB = system: FB
Outline: as §1

HEPG2 = system: HEPG2
Outline: as §1

OVCAR4 = system: OVCAR4
Outline: as §1

Compound | Euclidean distance (786-O) | Euclidean distance (A549) | Euclidean distance (DU145) | Euclidean distance (FB) | Euclidean distance (HEPG2) | Euclidean distance (OVCAR4)
Oc1ccc([C@H]2COc3cc(O)ccc3C2)cc1 (racemic) | 1.39 | 0.796 | 1.27 | 0.952 | 0.464 | 0.928
Cc1c(-c2ccc(O)cc2)n(Cc2ccc(OCCN3CCCCCC3)cc2)c2ccc(O)cc12 [Bazedoxifene Acetate] | 4.76 | 4.78 | 3.21 | 4.56 | 4.37 | 3.76
Cn1cc(/C=C2\C(=O)Nc3cccnc32)c2ccccc21 | 0.739 | 1.41 | 1.16 | 1.5 | 0.771 | 1.53
O=[N+]([O-])c1cncn1CCN1CCOCC1 [Nimorazole] | 0.827 | 0.551 | 1.21 | 0.76 | 1.18 | 0.937
CCN(CC)C(=O)Nc1ccc(OCC(O)CNC(C)(C)C)c(C(C)=O)c1 (configuration not stated) [Celiprolol hydrochloride] | 0.816 | 0.829 | 1.41 | 1.17 | 0.422 | 1.24
CN1[C@@H](CC(=O)c2ccccc2)CCC[C@H]1C[C@H](O)c1ccccc1 [Lobeline hydrochloride] | 1.09 | 0.739 | 1.56 | 1.44 | 0.499 | 1.16
Oc1ccc(O)cc1 [Hydroquinone] | 1.49 | 1.06 | 1.21 | 1.36 | 1.04 | 1.09
N[C@@H](CC(=O)N1CCn2c(nnc2C(F)(F)F)C1)Cc1cc(F)c(F)cc1F [Sitagliptin phosphate monohydrate] | 0.554 | 0.819 | 1.11 | 0.644 | 0.395 | 0.956
CCCC(=O)Nc1ccc(OCC(O)CNC(C)C)c(C(C)=O)c1 (configuration not stated) [Acebutolol HCl] | 0.96 | 0.8 | 1.23 | 1.3 | 0.817 | 1.34
CCCCCCCCOc1ccccc1C(=O)Nc1ccc(C(=O)OCC[N+](C)(CC)CC)cc1 [Otilonium Bromide] | 1.03 | 1.09 | 1.91 | 1.24 | 1.11 | 1.03
COC(=O)C1=C(C)NC(C)=C(C(=O)OCC(C)C)C1c1ccccc1[N+](=O)[O-] (configuration not stated) [Nisoldipine] | 2.53 | 0.958 | 1.95 | 1.86 | 2.21 | 1.43
O=C(/C=C/c1ccc(O)c(O)c1)O[C@@H]1C[C@](O)(C(=O)O)C[C@@H](O)[C@H]1O [Chlorogenic Acid] | 1.05 | 1.05 | 1.38 | 1.17 | 1.21 | 1.15
O=C(O)CCCCC(CCSCc1ccccc1)SCc1ccccc1 (configuration not stated) | 0.848 | 0.928 | 1.09 | 0.687 | 0.938 | 0.821
N=C1CCCN1Cc1[nH]c(=O)[nH]c(=O)c1Cl [Tipiracil hydrochloride] | 1.02 | 0.947 | 0.925 | 1.05 | 0.343 | 0.676
Nc1nc(OCc2cc(Br)cs2)c2[nH]cnc2n1 [Lomeguatrib] | 1.07 | 1.13 | 1.15 | 1.29 | 0.861 | 1.04
CC(C)COCC(CN(Cc1ccccc1)c1ccccc1)N1CCCC1 (configuration not stated) [Bepridil hydrochloride] | 1.64 | 2.55 | 2.06 | 1.65 | 1.94 | 1.73
Cc1ccc(=O)n(-c2ccccc2)c1 [Pirfenidone] | 1.25 | 0.718 | 1.64 | 0.845 | 0.297 | 1.38
N#CCC1(n2cc(-c3ncnc4[nH]ccc34)cn2)CN(C2CCN(C(=O)c3ccnc(C(F)(F)F)c3F)CC2)C1 | 1.27 | 1.05 | 1.46 | 1.34 | 0.742 | 1.05
COc1cc2c(Oc3ccc4[nH]c(C)cc4c3F)ncnc2cc1OCCCN1CCCC1 [Cediranib Maleate] | 4.34 | 4.46 | 3.51 | 4.67 | 4.09 | 5.11
CCCCC(O)c1ccccc1 (configuration not stated) [Fenipentol] | 1.46 | 1.44 | 1.43 | 0.766 | 0.912 | 1.68
CS(=O)(=O)c1ccc([C@@H](O)[C@@H](CF)NC(=O)C(Cl)Cl)cc1 [Florfenicol] | 1.1 | 0.738 | 0.807 | 1.12 | 0.739 | 0.76
CCCCOC(=O)c1ccc(N)cc1 [Butamben] | 1.09 | 0.881 | 0.906 | 1.05 | 0.737 | 1.03
Cc1cnc(C(=O)NCCc2ccc(S(=O)(=O)NC(=O)NC3CCCCC3)cc2)cn1 [Glipizide] | 1.39 | 1.31 | 0.684 | 1.1 | 1.74 | 1.36
Cc1cc(C)c(/C=C2\C(=O)Nc3ccccc32)[nH]1 [Semaxanib (SU5416)] | 2.05 | 1.16 | 1.09 | 1.08 | 0.527 | 0.885

Compound | Euclidean distance (786-O) | Euclidean distance (A549) | Euclidean distance (DU145) | Euclidean distance (FB) | Euclidean distance (HEPG2) | Euclidean distance (OVCAR4)
CC(=O)O[C@]1(C(C)=O)CC[C@H]2[C@@H]3C=C(C)C4=CC(=O)CC[C@]4(C)[C@H]3CC[C@@]21C [Megestrol Acetate] | 1.71 | 1.65 | 1.57 | 1.46 | 1.89 | 1.61
C[C@]12CCC3=C4CCC(=O)C=C4CC[C@H]3[C@@H]1CC[C@@]2(O)CC#N [Dienogest] | 1.53 | 0.862 | 1.61 | 1.08 | 1.12 | 1.39
CN1CCN(c2ccc(C(=O)Nc3n[nH]c4ccc(Cc5cc(F)cc(F)c5)cc34)c(NC3CCOCC3)c2)CC1 [Entrectinib (RXDX-101)] | 5.06 | 3.73 | 4.31 | 5.6 | 5.43 | 4.97
CN1CCN(c2c(F)cc3c(=O)c(C(=O)O)cn4c3c2OCN4C)CC1 [Marbofloxacin] | 0.878 | 0.762 | 0.494 | 1.1 | 1.53 | 0.752
Nc1ccc(S(=O)(=O)NC(=O)c2ccccc2)cc1 [Sulfabenzamide] | 0.937 | 0.388 | 0.77 | 0.837 | 0.665 | 1.75
Nc1nc2n[nH]nc2c(=O)[nH]1 [Azaguanine-8] | 1.55 | 0.834 | 0.699 | 1.27 | 1.17 | 0.737
Cc1nc2ccc(-n3ncc(C(=O)c4cc5ccccc5[nH]4)c3N)cc2[nH]1 | 2.53 | 2.28 | 1.14 | 3.31 | 1.73 | 1.67
CN(C)CCOC(C)(c1ccccc1)c1ccccn1 (configuration not stated) [Doxylamine Succinate] | 1.09 | 0.709 | 1.18 | 1.42 | 0.475 | 1.14
C/C(O)=C(\C#N)C(=O)Nc1ccc(C(F)(F)F)cc1 [Teriflunomide] | 0.702 | 0.732 | 0.988 | 1.1 | 0.844 | 2.02
CNC[C@H](O)c1ccc(O)c(O)c1 [Epinephrine HCl] | 1.19 | 0.611 | 0.9 | 0.733 | 0.644 | 0.893
C[C@H](NC(=O)/C(C#N)=C/c1cccc(Br)n1)c1ccccc1 | 3.27 | 3.07 | 3.01 | 3.17 | 2.6 | 2.17
C[C@@H](Oc1ccc2[nH]nc(/C=C/c3cnn(CCO)c3)c2c1)c1c(Cl)cncc1Cl | 3.17 | 3.59 | 3.07 | 3.2 | 3.02 | 3.82
O=C(c1cccc(Cl)c1F)N1CCN(Cc2cccc(Nc3nccs3)n2)CC1 | 2.99 | 3.18 | 1.34 | 2.34 | 2.74 | 2.83
CCOC(=O)[C@@H](N)Cc1ccc(-c2cc(O[C@H](c3ccc(Cl)cc3-n3ccc(C)n3)C(F)(F)F)nc(N)n2)cc1 [Telotristat Etiprate (LX 1606 Hippurate)] | 3.69 | 1.52 | 2.43 | 2.23 | 1.13 | 1.3
Cc1ccc(S(=O)(=O)n2c(N)nc3ccccc32)cc1 [ML130 (Nodinitib-1)] | 0.771 | 1.13 | 0.862 | 0.77 | 1.18 | 0.774
CC1=CC(=O)c2ccccc2C1=O [Menadione] | 1.12 | 0.782 | 0.587 | 1.16 | 0.759 | 2.12
Nc1nc(Nc2ccc(S(N)(=O)=O)cc2)nn1C(=O)c1c(F)cccc1F | 1.27 | 1.64 | 1.5 | 0.817 | 1.7 | 1.05
C=CC(=O)Nc1cc(Nc2nccc(-c3cn(C)c4ccccc34)n2)c(OC)cc1N(C)CCN(C)C [Osimertinib (AZD9291)] | 4.93 | 4.24 | 4.29 | 5.35 | 5.16 | 4.21
CCCCCCCCCC(=O)N[C@H]1[C@H](Oc2c3cc4cc2Oc2ccc(cc2Cl)[C@@H](O[C@@H]2O[C@H](CO)[C@@H](O)[C@H](O)[C@H]2NC(C)=O)[C@@H]2NC(=O)[C@H](NC(=O)[C@@H]4NC(=O)[C@H]4NC(=O)[C@@H](Cc5ccc(c(Cl)c5)O3)NC(=O)[C@H](N)c3ccc(O)c(c3)Oc3cc(O)cc4c3)c3ccc(O)c(c3)-c3c(OC4O[C@H](CO)[C@@H](O)[C@H](O)[C@@H]4O)cc(O)cc3[C@@H](C(=O)O)NC2=O)O[C@H](CO)[C@@H](O)[C@@H]1O (some centres not stated) [Teicoplanin] | 1.09 | 1.18 | 0.773 | 0.777 | 1.39 | 1.07
NCCS(=O)(=O)O [Taurine] | 1.5 | 0.858 | 1.34 | 0.921 | 0.768 | 1.35
CCCCOc1ccc(OCCCN2CCOCC2)cc1 [Pramoxine HCl] | 1.3 | 0.99 | 1.08 | 0.528 | 0.51 | 1.2
O=c1[nH]cc(F)c(=O)[nH]1 [Fluorouracil (5-Fluoracil. 5-FU)] | 1.5 | 3.01 | 1.12 | 2.37 | 2.13 | 2.12
COc1cccc(-c2c(C)n(Cc3c(F)cccc3C(F)(F)F)c(=O)n(C[C@H](NCCCC(=O)O)c3ccccc3)c2=O)c1F [Elagolix Sodium] | 0.686 | 1.22 | 1.02 | 0.826 | 0.728 | 1.23

Source: the supplement of paper PMC10127200
